# Measured values: PubChem BioAssay (NCI)
# The panel holds about 83,000 compounds, 20% with a hit somewhere; the sample as a whole holds those more often.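 Negative percent growth values reflect cell death: -40 means 40% of the cells present at the start died, and -100 means all died.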 Values without a mark were called inactive. Activity calls are given as the source filed them. The calls were made as follows: active = growth percent below 10; inactive = the rest.
# What was measured:
# Test in all cases: NCI-60 one-dose screen, 48 h (100 = growth as untreated, 0 = no growth, -100 = all killed)
# Details in all cases: 10 µM unless noted
# [1] = system: NCI-H23 lung
# [2] = system: NCI-H226 lung
# [3] = system: NCI-H322M lung
# [4] = system: HOP-62 NSCLC
# [5] = system: NCI-H460 lung
# [6] = system: HOP-92 NSCLC
# [7] = system: NCI-H522 lung
# [8] = system: A549/ATCC NSCLC
# [9] = system: 786-0 renal
# [10] = system: COLO 205 colon
# [11] = system: DU-145 prostate
# [12] = system: K-562 leukemia
# [13] = system: MALME-3M melanoma
# [14] = system: MDA-MB-231 breast
# [15] = system: SF-268 CNS
# [16] = system: SF-295 CNS
# [17] = system: SF-539 CNS
# [18] = system: UACC-257 melanoma
# [19] = system: RXF 393 renal
SMILES,growth [1],growth [2],growth [3] [%],growth [4],growth [5],growth [6],growth [7],growth [8],growth [9],growth [10],growth [11],growth [12],growth [13],growth [14],growth [15],growth [16],growth [17],growth [18],growth [19]
C=C1C(=O)O[C@H]2[C@H]1CC/C(COC(=O)/C=C\C(=O)NCc1ccc(Cn3c(=O)sn(CCCI)c3=O)cc1)=C\CC[C@@]1(C)O[C@@H]21,-72.1% (active),-77% (active),17.3,-36% (active),-79.1% (active),-68.6% (active),-56.1% (active),-0.92% (active),-76.9% (active),-52.7% (active),-90.4% (active),-10.1% (active),-94.2% (active),-83.3% (active),-81.7% (active),58%,-98.7% (active),-53.7% (active),
C/C(=N\NC(N)=S)c1nc2ccc(Cl)cc2[nH]1,75.4%,46.3%,70,43%,15.3%,79.5%,34%,34.4%,31.2%,45%,34.1%,39.5%,113%,63.2%,33.2%,44.8%,43%,68.8%,48.9%
COc1ccc(/C(C)=C(\c2ccc(Cl)cc2)c2ccc(OCCN3CCCC3)cc2)cc1F,55.1%,69.3%,62.2,-17.6% (active),-55.6% (active),65.8%,71.1%,42.2%,4.18% (active),-40.6% (active),49.6%,-1.68% (active),-38.2% (active),36.7%,54.7%,-42.9% (active),3.19% (active),2.99% (active),
Cn1ncc2c(Nc3ccc(Br)cc3)nc(Nc3ccc(Br)cc3)nc21,27.5%,62.1%,73,23.8%,8.2% (active),7.66% (active),44.8%,48.1%,-38.9% (active),64%,68.3%,11.4%,55.4%,17.7%,57.6%,40.2%,64.9%,82.6%,64.1%
CC1=CC(=O)C(C(C)C)=CC1=Nc1cc(Br)c(O)c(Br)c1,25.7%,84.1%,53.6,12.7%,5.15% (active),35.5%,55%,28.2%,9.71% (active),144%,3.08% (active),0.315% (active),96.6%,7.91% (active),27%,17%,-33.6% (active),95.5%,5.99% (active)
CNC=O,85.7%,102%,97.5,107%,101%,92%,94.9%,88.8%,102%,97.7%,77.9%,107%,97%,98.7%,99.3%,96.8%,88.8%,91.1%,42.3%
CCCc1cc(=O)oc2c3c(c4c(c12)OC(C)(C)C=C4)O[C@@H](C)[C@H](C)C3=O,61.1%,89.8%,81,102%,60.5%,43.7%,71.9%,64.5%,72.8%,74.8%,79.4%,47.6%,90%,71.9%,86.4%,69.9%,81%,55.1%,18.4%
COc1ccc(OC)c(Nc2nc3nonc3nc2Nc2cc(OC)ccc2OC)c1,50%,50.3%,68.6,-12.8% (active),22%,13.2%,37.7%,20.7%,-23.8% (active),93.7%,55.5%,75.5%,29.9%,-1.9% (active),45.6%,77.9%,9.98% (active),52.1%,14.8%
COc1cccc(-c2cnco2)c1OCc1c(C)c(COc2c(OC)cccc2-c2cnco2)c(C)c(COc2c(OC)cccc2-c2cnco2)c1C,71.5%,21.8%,70.7,42.1%,52.2%,-6.35% (active),33.9%,51.8%,2.94% (active),83.4%,73.2%,85%,43.5%,30.5%,53.7%,82.1%,19.3%,58.4%,45.7%
Cc1nc(Nc2ccc(NC(=S)Nc3ccccc3)cc2)nc2nc(Nc3cccc(Cl)c3)[nH]c(=O)c12,92.4%,99.2%,183,91.7%,114%,60.4%,34.4%,86.1%,98.7%,122%,123%,71.8%,120%,84.7%,104%,116%,67.5%,98.9%,-12.9% (active)
Nc1c(C(=O)c2ccccc2)nnc2ncnn12,95.6%,94.5%,98.2,97%,106%,95.2%,88.5%,95.2%,97.2%,103%,106%,97.1%,107%,93%,102%,103%,117%,95.4%,110%
O=C(O)c1ccc(CO)o1,110%,106%,105,113%,101%,91.5%,86.4%,93.6%,77.8%,115%,113%,109%,113%,112%,109%,102%,99.6%,85.5%,104%
NS(=O)(=O)c1cn(-c2ncnc3nc[nH]c23)ccc1=O,94.2%,78%,94.5,94.9%,112%,82.7%,51.2%,36%,96.9%,100%,103%,84.6%,82.9%,89.3%,93.3%,49.3%,105%,138%,130%
O=C(Nc1cccc2[nH]c(C(F)(F)F)nc12)c1cc(Cl)ccc1Cl,-3.56% (active),34.4%,45.9,32.1%,17.2%,-11% (active),-13.2% (active),19.8%,47.1%,24.6%,53.7%,19.8%,16.1%,40.6%,44.6%,29.2%,52.9%,28.7%,41.1%
Cc1ccc(S(=O)(=O)NN/C(N)=N\S(=O)(=O)c2cc(C)c(Cl)cc2SCc2ccccc2)cc1,90.6%,90.4%,168,82.4%,110%,71%,29.9%,56.7%,93.4%,115%,115%,57.8%,76.1%,92.5%,102%,95%,73.9%,97.3%,8.06% (active)
COc1ccc(C(=O)/C=C/c2cc3c(c(OC)c2)OCC(=O)N3)cc1,58.5%,87.6%,87.8,87.4%,9.81% (active),39.5%,46.4%,78%,14.5%,77%,-20.7% (active),7.5% (active),88.4%,67.7%,21.4%,88.7%,7.09% (active),91.6%,49.7%
